Consider 31 molecules from ChEMBL document CHEMBL1961873, “Compounds: GSK PKIS; Assays: Nanosyn kinase panel” (2012).

Several values for one entry are separate records, joined by “and”; a condition that tells them apart may be missing. Equal values may be shown once.
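Also: reported percent inhibition is a mean value.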

The target in this assay is Tyrosine-protein kinase FRK (Homo sapiens) (UniProt P42685). The note with it: at 1 µM.
Sequence of Tyrosine-protein kinase FRK (Homo sapiens) (P42685 whole entry): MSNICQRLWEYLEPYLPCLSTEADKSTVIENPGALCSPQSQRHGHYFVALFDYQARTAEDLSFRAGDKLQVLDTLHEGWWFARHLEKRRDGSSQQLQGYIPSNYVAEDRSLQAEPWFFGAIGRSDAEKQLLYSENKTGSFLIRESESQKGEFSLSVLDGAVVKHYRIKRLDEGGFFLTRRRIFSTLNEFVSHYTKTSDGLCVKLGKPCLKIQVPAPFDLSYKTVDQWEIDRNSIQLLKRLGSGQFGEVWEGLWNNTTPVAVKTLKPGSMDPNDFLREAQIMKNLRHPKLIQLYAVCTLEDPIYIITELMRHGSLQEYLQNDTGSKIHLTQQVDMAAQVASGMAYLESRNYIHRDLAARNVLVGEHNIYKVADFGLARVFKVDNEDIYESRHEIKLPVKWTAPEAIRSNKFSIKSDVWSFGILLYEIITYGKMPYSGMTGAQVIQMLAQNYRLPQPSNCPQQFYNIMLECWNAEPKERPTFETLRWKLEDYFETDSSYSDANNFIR
In the case of `Cc1cc(O)cc(C)c1/C=C/c1cncc(C(=O)OC(C)(C)C)c1`, the inhibition turned out to be 20.1%.
With `CS(=O)(=O)Nc1ccc(-c2ccc3c(NC(=O)C4CC4)n[nH]c3c2)cc1` the figure was 1.03%.
As for `COc1cc2c(cc1Nc1nc(Nc3cccc(F)c3C(N)=O)c3cc[nH]c3n1)N(C(=O)CN1CCN(C(C)C)CC1)CC2`, the figure is 1.24%; as for `COC(=O)Nc1nc2cc(Oc3ccc(NC(=O)Nc4ccccc4)cc3)ccc2[nH]1`, 1.93%; as for `COc1ccccc1-c1cc(/C=C2\C(=O)Nc3ncc(Br)cc32)cc(Br)c1O`, 2.12%.
Take `O=C(Nc1n[nH]c2nnc(-c3cccnc3)cc12)C1CC1`: the inhibition is -0.08%.
`CCOc1ccc2c(-c3ccnc(Nc4cc(OC)cc(C(F)(F)F)c4)n3)cnn2n1`: the inhibition was -0.61%.
With `O=C(O[C@H]1CN[C@H](C#Cc2cc3ncnc(Nc4ccc(OCc5cccc(F)c5)c(Cl)c4)c3s2)C1)N1CCOCC1` the figure was 2.3%.
In the case of `CC1=C(C(=O)Nc2ccc3[nH]ncc3c2)C(c2ccc(F)cc2)N=C(c2ccc(C(F)(F)F)nc2)N1` (stereo unspecified), the inhibition turned out to be 1.73%.
In the case of `Nc1nccc(-c2c(-c3ccc(F)cc3)ncn2C2CCNCC2)n1`, the inhibition was 1.84% and 3.88%.
With `COc1c(C(N)=O)cc(-c2ccc(Cl)cc2)cc1-c1ccc(S(N)(=O)=O)cc1` the figure was 3.5%.
With `CCS(=O)(=O)c1ccc(OC)c(Nc2ncc(-c3cccc(F)c3)o2)c1` the figure was 46.4%; with `Cc1c2ccc(N(C)c3ccnc(Nc4cccc(S(N)(=O)=O)c4)n3)cc2nn1C`, 46.1%.
On to `CN(C)CCNC(=O)Nc1ccc(N(C)c2ccnc(Nc3ccc(CS(C)(=O)=O)cc3)n2)cc1`, for which the inhibition came out at 0.97%.
With `COc1ccc2ncn(-c3cc(O[C@H](C)c4ccccc4C(F)(F)F)c(C(N)=O)s3)c2c1` the figure was 1.39%; with `Cc1nnc(-c2cccc(-c3ccc(C(=O)NCC4CC4)cc3)c2)o1`, 3.45%; with `CS(=O)(=O)Nc1ccc(-c2cc(-c3ccccc3)cc(C(N)=O)c2N)cc1`, 1.63%.
As for `CN1CCC(n2cnc(-c3ccc(F)cc3)c2-c2ccnc(NCCO)n2)CC1`, the figure is 1.02%; as for `COC(=O)Nc1nc2ccc(Oc3ccc(NC(=O)Nc4cc(C(F)(F)F)ccc4F)cc3)cc2s1`, 4.14%.
On to `COc1ccc(Nc2ncc(-c3ccccc3)o2)cc1OC`, for which the inhibition is 4.33%.
As for `OCCCNc1nccc(-c2c(-c3ccc(F)cc3)nn3cc(C(F)(F)F)ccc23)n1`, the figure is 1.35%; as for `Fc1cccc(COc2ccc(Nc3ncncc3C#Cc3ccccc3)cc2Cl)c1`, 1.62%.
With `CS(=O)(=O)CCNCc1ccc(-c2ccc3ncnc(Nc4ccc(OCc5cccc(C(F)(F)F)c5)cc4)c3c2)o1` the figure was 3.25%; with `CS(=O)(=O)CCNCc1ccoc1-c1ccc2ncnc(Nc3ccc(OCc4ccccc4)cc3)c2c1`, 0.98%; with `N#Cc1cccc(Nc2ncc(-c3ccccc3)o2)c1`, 3.54%.
As for `N#Cc1ccc2c(-c3ccnc(NC4CC4)n3)c(-c3ccc(F)cc3)nn2c1`, the inhibition was 0.3%.
With `Cc1ccc(-c2cc3c(NC(=O)C4CC4)ncnc3o2)cc1` the figure was 0.91%.
With `NS(=O)(=O)c1cccc(N/C=C2\C(=O)Nc3ccccc32)c1` the figure was 5.58%; with `O=C(O[C@H]1CN[C@H](C#Cc2cc3ncnc(Nc4ccc5c(cnn5Cc5ccccc5)c4)c3s2)C1)N1CCOCC1`, -1.26%; with `Cc1cc(O)cc(C)c1/C=C/c1cncc(C(N)=O)c1`, 14.2%.
As for `CS(=O)(=O)CCNCc1ccc(-c2ccc3ncnc(Nc4ccc(OCc5ccccc5)cc4)c3c2)o1`, the figure is 0.96%.

One may read the inhibition as the relative decrease from the control value, in per cent.
